Data reported in PubChem BioAssay AID493175 (National Center for Advancing Translational Sciences (NCATS), 2011).
Results filed as inconclusive are left out. Active and inactive are the calls of the source. The call rests on the fitted dose curve; in most records, active means well fitted curve in the direction sought with a large enough effect; inconclusive means small, poorly fitted or top-dose-only effect, or another doubt; inactive means no such curve, though single readings can be large or run the other way.

These compounds were tested against Luciferin 4-monooxygenase (Photinus pyralis) (UniProt P08659) (assay: miR-21 counterscreen using purified firefly luciferase). Conditions: purified P. pyralis luciferase, luminescence; series mostly up to 57.5 µM; activity change, negative = inhibition: at the top concentration.
Source text: MLPCN Grant: 1 R21 NS059478-01 Assay Provider: Qihong Huang, The Wistar Institute NCGC Assay Overview: MicroRNAs (miRNAs) are endogenously encoded small (~20-25 nucleotides), nonprotein-coding RNAs that are involved in post-transcriptional repression of target messenger RNAs (mRNAs) (Le and Hannon, 2004). Estimated to be involved in the regulation of 30% of all protein-coding mRNAs (Filipowicz et al., 2008), miRNAs play a significant role in many biological processes including cellular differentiation and tissue development (Ghildiyal and Zamore, 2009). […] Compounds active in the miR-21 FLuc assay were clustered using Leadscope and active chemical series were prioritized based on chemical properties, potential for medicinal chemistry optimization, and SAR. Within each chemical series, representative compounds were re-acquired to test for activity in a secondary assay based on the quality of their CRC, efficacy, and potency. This secondary assay to determine if compounds active in the miR-21 FLuc assay were just luciferase inhibitors. Compounds found active in both the miR-21 FLuc and purified FLuc assays are considered as false positives. Keywords: NIH Roadmap, MLPCN, MLSMR, qHTS, miR-21, firefly luciferase, FLuc, miRNA.
NCGC Assay Protocol Summary: Reagents: 50mM Tris acetate, pH 7.5; 10mM Mg acetate; 10uM D-luciferin (Sigma #L9504); 10uM ATP; 0.01% Tween-20; 0.05% BSA; 10nM P. pyralis luciferase (Sigma #L9506) Control compounds used were two known firefly luciferase inhibitors (compounds (2) and (5) in Auld et al., 2010), and DMSO. Assay Summary: Three microliters containing firefly luciferase substrates in buffer (final concentrations: 50mM Tris acetate, pH 7.5, 10mM Mg acetate, 0.01% Tween-20, 0.05% BSA, 10uM D-luciferin, and 10uM ATP) are dispensed into each well of a Greiner white, solid-bottom 1536-well format plate using a flying reagent dispenser (FRD). These assay plates were then treated with 23nL of compound or DMSO using a Kalypsys pin tool, which allows for delivery of a 6-point interplate titration of each compound to the assay plate (quantitative HTS), with a final compound concentrations ranging from approximately 60 µM to 7pM. One microliter of firefly luciferase in […] Tris-acetate buffer was then delivered by FRD to each well for a final enzyme concentration of 10nM. Luciferase activity was then measured using a ViewLux CCD imager (PerkinElmer), with an average exposure time of 2-30 seconds (2X binning, medium/high gain).

Chain of Luciferin 4-monooxygenase (Photinus pyralis) (P08659 whole entry, looked up): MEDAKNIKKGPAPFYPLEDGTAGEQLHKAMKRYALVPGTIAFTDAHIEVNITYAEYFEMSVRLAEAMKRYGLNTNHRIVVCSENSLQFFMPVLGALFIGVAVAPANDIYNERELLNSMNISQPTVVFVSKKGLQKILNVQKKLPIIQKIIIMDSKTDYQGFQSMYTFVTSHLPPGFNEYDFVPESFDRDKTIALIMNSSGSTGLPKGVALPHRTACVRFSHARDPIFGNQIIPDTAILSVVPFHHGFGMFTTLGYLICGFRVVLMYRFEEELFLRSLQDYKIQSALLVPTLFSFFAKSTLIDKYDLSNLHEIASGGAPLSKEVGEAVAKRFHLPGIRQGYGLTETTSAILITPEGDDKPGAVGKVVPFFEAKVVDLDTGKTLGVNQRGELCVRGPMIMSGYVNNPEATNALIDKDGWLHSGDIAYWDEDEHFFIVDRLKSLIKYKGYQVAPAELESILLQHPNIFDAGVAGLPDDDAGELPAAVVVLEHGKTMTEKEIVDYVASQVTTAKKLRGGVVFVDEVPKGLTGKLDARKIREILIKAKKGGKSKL

Compound	activity change, negative = inhibition
O=C(c1ccc(Cl)cc1)n1nc(-c2ccccc2)nc1NCc1ccco1	4.64% (inactive)
Cc1ccc(C(=O)Nc2ccc3c(c2)N(C)C(=O)c2ccccc2S3)cc1	-1.26% (inactive)
Cc1cccc(N2CCN(c3ncnc4onc(C)c34)CC2C)c1 (stereo not given)	-2.15% (inactive)
CS(=O)(=O)c1ncc(Cl)c(C(=O)N2CCN(c3cccc(Cl)c3)CC2)n1	-18.8% (inactive)
Nc1c(-c2nc(-c3ccccc3Cl)no2)nnn1-c1ccccc1F	-14.3% (inactive)
CC(C)S(=O)(=O)c1oc(-c2cccs2)nc1S(=O)(=O)c1ccc(F)cc1	-14.5% (inactive)
COc1ccccc1NC(=O)CSc1nnc(-c2ccccn2)o1	3.59% (inactive)
CCC(C)S(=O)(=O)c1oc(-c2cccs2)nc1S(=O)(=O)c1ccccc1 (stereo not given)	-12.1% (inactive)
Cc1cc(Nc2cccc(C(F)(F)F)c2)nc2ccc(NC(=O)c3cccnc3)cc12	1.05% (inactive)
Cc1ccc(-c2nc(NCc3ccco3)n(S(C)(=O)=O)n2)cc1	0.606% (inactive)
Cc1ccc(-n2nnc(-c3nsc(NC(=O)c4ccccc4)n3)c2C)cc1	-7.45% (inactive)
Cc1cc(SCC(=O)Nc2nsc(-c3ccc(C(C)(C)C)cc3)n2)nc2ccccc12	1.68% (inactive)
O=C(CSc1nnc(-c2ccc(Cl)cc2)o1)Nc1ccc(F)cc1	-3.58% (inactive)
CCc1ccc2oc(C(=O)Nc3nonc3CC)c(C)c2c1	-14.6% (inactive)
COc1ccccc1C(=O)n1nc(-c2ccco2)nc1NCc1ccc(Cl)cc1	0.108% (inactive)
C/C(=N\NC(=O)c1ccncc1)c1ccc(NC(=O)c2ccc(Cl)cc2)cc1	-10.4% (inactive)
c1ccc(CSc2nnc3ccc(-c4cccs4)nn23)nc1	-15.9% (inactive)
CC(C)S(=O)(=O)c1oc(-c2ccc(F)cc2)nc1S(=O)(=O)c1ccc(F)cc1	-2.87% (inactive)
Cc1cccc(OCc2nnc(SCC(=O)Nc3ccc(N4CCOCC4)cc3)o2)c1	0.777% (inactive)
Cc1ccccc1Nc1nc(N)nc(CN(C)c2ccccc2)n1	0.346% (inactive)

Compound	activity change, negative = inhibition
CC1=C(c2ccc(C)c(C)c2)S(=O)(=O)N=C1N1CCC(C(=O)NCCc2ccc(Cl)cc2)CC1	9.77% (inactive)
NC(=O)c1ccccc1NC(=O)c1ccc(-c2ccc(Br)cc2)o1	0.577% (inactive)
COc1ccc(NC(=O)c2ncn(-c3ccccc3)n2)cc1Cl	-14.2% (inactive)
O=C(CSc1nnc(-c2cccnc2)o1)Nc1cccc(Cl)c1	2.64% (inactive)
COc1ccc(-c2nc(SCc3ccccc3)n(S(C)(=O)=O)n2)cc1	1.64% (inactive)
COc1ccccc1Nc1nn2c(=O)c3ccc(C(=O)NCc4cccs4)cc3nc2s1	-3.28% (inactive)
Cc1ccc(CNc2nc(-c3ccco3)nn2S(C)(=O)=O)cc1	1.57% (inactive)
Cc1c(-c2nsc(NC(=O)c3cccs3)n2)nnn1-c1ccc(Cl)cc1	-6.95% (inactive)
CCC(=O)n1nc(-c2cccnc2)nc1NCc1ccc(F)cc1	-1.65% (inactive)
Cc1ccc(-c2csc(NC(=O)CSc3nc4ccccc4o3)n2)cc1	0.587% (inactive)
COc1ccc(OCC(=O)Nc2ccc(-c3nc4cc(C)c(C)cc4o3)cc2)cc1	-0.217% (inactive)
Cc1ccc(-c2nc3cnccn3c2Nc2ccccc2)o1	-19.4% (inactive)
COc1ccc(NCc2cccn2-c2nnc(N3CCC(C)CC3)s2)c(OC)c1	-18.9% (inactive)
CCS(=O)(=O)c1oc(-c2ccc(F)cc2)nc1S(=O)(=O)c1ccccc1	0.873% (inactive)
CCc1nonc1NC(=O)c1oc2cc(C)c(C)cc2c1C	3.62% (inactive)
Cc1cccc(-n2nnc(-c3nc(-c4cccs4)no3)c2N)c1	-6.42% (inactive)
COCC(=O)Nc1c(C(=O)Nc2ccc3c(c2)OCCO3)oc2ccccc12	-14.9% (inactive)
O=C(CSc1nnc(-c2ccc(C(F)(F)F)cn2)o1)Nc1cccc(Cl)c1	-0.604% (inactive)
Cc1cc(C)c2c(N)c(C(=O)Nc3ccccc3F)sc2n1	-19.7% (inactive)
CCS(=O)(=O)c1ncc(Cl)c(C(=O)N2CCN(c3cccc(Cl)c3)CC2)n1	-13.3% (inactive)
